Data as given in PubChem BioAssay.

Experiment: probe aShh binding to arrayed compounds – biochemical, biotinylated probe, 635/667 nm fluorescence, primary screen (AID 1114);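 further: probe is biotin-labelled aShh protein from a stem cell growth factor screen; measures binding of labelled protein to compounds printed on the slide; score merges feature fluorescence at 667 nm with signal-to-noise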
Conditions: small-molecule microarray, higher = more signal

Compound | composite z-score
C[C@@H]1NC(=O)[C@@H](Cc2ccccc2)NC(=O)[C@@]23C(=O)N[C@@H](Cc4ccccc4)C2[C@H](C)[C@@]2(C)O[C@H]2C3/C=C/C/C=C\CNC1=O (stereo not given in full) | -0.0471
COc1cccc(C)c1NC(=O)O[C@H]1[C@H](OC(=O)Nc2ccc3c(c2)OCO3)[C@@H](OC(=O)Nc2ccc3c(c2)OCO3)[C@@H](OC)O[C@@H]1CO | 0.149
C=C(COC)/C(=C/C[C@H](OC(=O)c1ccncc1)c1ccc(CO)o1)c1cnc2ccccc2c1 | 0.337
CC(C)=C1C(=O)C(c2ccccc2)=C2CN3C(=O)N(CCc4ccccc4)C(=O)[C@]3(Cc3ccc(C(F)(F)F)cc3)[C@H]21 | 0.275
CCCCNC(=O)c1ccc(C#CC(C)(C)C)c(OC(C)=O)c1 | -0.117
C=CCC(OC(C)=O)[C@@H]1[C@@H](N(Cc2cccc3ccccc23)C(=O)Cc2ccc(OC)cc2)c2cc(OCCCO)ccc2N1C(=O)c1ccc(-c2ccccc2)cc1 (stereo not given in full) | -0.156
COc1cc(NN2C(C(O)c3ccc(N(C)C)cc3)C=CC3C(=O)N(c4ccccc4)C(=O)C32)cc(OC)c1OC (stereo not given) | 0.184
CCCC[C@@H](O)C1=C(COC)C[C@H]2C(=O)N(C)C(=O)[C@H]2[C@H]1CO | -0.138
CC1CC/C=C\[C@H]2OC34C=CCN(c5ccc6ccccc6c5)C(=O)[C@H]3N(CCCO)C(=O)[C@@H]4C2C(=O)O1 (stereo not given in full) | -0.291
CC(C)C(CO)N1C(=O)[C@@H]2[C@H]3C(=O)OCC=C[C@H]3OC23C=CCN(c2ccc(Cl)cc2)C(=O)[C@@H]13 (stereo not given in full) | 0.0278
CCCN1C(=O)[C@@]2(Cc3ccccc31)N=C(c1ccc(OCCCO)cc1)O[C@H]2c1ccccc1 | 0.123
O=C(O)[C@@H]1[C@@H]2C(=O)N(c3ccccc3)C(=O)[C@@H]2C[C@@H]1Sc1ccccc1 | 0.328
COCCOC(=O)N1C(=O)[C@@]2(c3cc(C#CCNC(N)=O)ccc31)[C@H](C(N)=O)[C@H]1C(=O)O[C@H](c3ccccc3)[C@H](c3ccccc3)N1[C@@H]2c1ccccc1OCCO | -0.0977
COC(=O)[C@@]1(Cc2ccc(OC)cc2)[C@H]2c3cc(C(=O)N4CCCC4)n(CCO)c3C[C@H]2CN1C(=O)c1ccccc1 | 0.305
C[N+](C)(C)CCCCCCNC(=O)[C@@H]1C[C@@H]2C(=O)N3CCC[C@H]3C(=O)N2[C@@H]1c1ccc(O)cc1 | -0.138
O=C1O[C@@H](c2ccccc2)[C@@H](c2ccccc2)N2[C@@H](c3ccc(O)cc3)[C@]3(C(=O)Nc4ccc(C#CCCO)cc43)[C@@H](C(=O)N3CCN(c4ncccn4)CC3)[C@H]12 | -0.232
CC(C)c1ccc(NN2C(C(O)c3ccc(F)cc3)C=CC3C(=O)N(c4ccccc4)C(=O)C32)cc1 (stereo not given) | 0.246
C[N+](C)(C)CCCC[C@@H]1NC(=O)[C@@H]2C[C@H](C(=O)NCCCCCCN)[C@H](c3cccc(OCCO)c3)N2C1=O | 1.45
Cc1ccc(S[C@]2(C(=O)NCC(F)(F)F)CC(=O)N(Cc3cc(C(F)(F)F)cc(C(F)(F)F)c3)[C@@H]2c2ccc(CO)cc2I)cc1 | -0.0035
C=C[C@H]1C(C(=O)OCC)=CC[C@@H](c2ccccc2)N1S(=O)(=O)c1ccc(C)cc1 | -0.181
CCCCN1CC=CC23O[C@@H]4/C=C\CCCOC(=O)C4[C@H]2C(=O)N(CCO)[C@@H]3C1=O (stereo not given in full) | -0.206
CCCCN1CC=CC23O[C@@H]4/C=C\CCC(C)OC(=O)C4[C@H]2C(=O)N(CCCO)[C@@H]3C1=O (stereo not given in full) | 0.535
O=C(NCc1ccc(F)cc1)[C@H]1C[C@H]2C(=O)NCC(=O)N2[C@H]1c1ccc(O)cc1 | -0.0553
CCOC(=O)C[C@H]1[C@H](OC(=O)Cc2ccc3c(c2)OCO3)[C@@H](NC(=O)c2ccc3ccccc3n2)c2cc(OCCCO)ccc2N1C(=O)c1ccccc1 | -0.214
COc1cc2c(cc1O)C(C1CC1)N(C)CC2 (stereo not given) | -0.24
COC(=O)C1=CC(CCCO)=CC(c2cccs2)N(Cc2cccc(OC(F)(F)F)c2)C=C1C(=O)OC (stereo not given) | 0.0121
COCCCNC(=O)[C@@]1(Sc2ccc(C)cc2)CC(=O)N(C2Cc3ccccc3C2)[C@@H]1c1ccc(CO)cc1 | -0.2
CN(C)c1ccc(C(O)C2C=CC3C(=O)NC(=O)C3N2Nc2ccccn2)cc1 (stereo not given) | -0.154
COc1ccccc1CN1C(=O)c2ccccc2[C@](Cc2ccccc2I)(C(=O)O)[C@@H]1c1ccc(CO)cc1 | 0.336
CC(C)N1CC=CC23O[C@@H]4C=CCCOC(=O)C4[C@H]2C(=O)N(CCCO)[C@@H]3C1=O (stereo not given in full) | -0.0769
